Compound activity: PubChem BioAssay, National Center for Advancing Translational Sciences (NCATS)
N370S GC mod = qHTS Assay for Inhibitors and Activators of N370S glucocerebrosidase as a Potential Chaperone Treatment of Gaucher Disease; Lysosomal acid glucosylceramidase (Homo sapiens), P04062; N370S GC spleen homogenate, 4MU-glucoside fluorescence; Potency, µM (doses to about 59.4 µM), for inactives: at the top dose activity change, negative = inhibition, most hits filed as inhibitors; 0.092% of 330,000 active; AID 2101, 2009;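 further: potency means the concentration at half of the fitted maximal effect; 0% = full enzyme activity and -100% = no enzyme basal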
GAA glycogen = qHTS Assay for Inhibitors and Activators of Human alpha-Glucosidase Cleavage of Glycogen; recombinant GAA, glycogen substrate, Amplex Red glucose oxidase fluorescence; Potency, µM (titrated, usually from 76.4 µM), for inactives: at the top dose activity change, negative = inhibition, actives largely listed as inhibitors; 0.38% of 300,000 active;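 further: potency means the concentration at half of the fitted maximal effect; 0% = full enzyme reaction and -100% = no-enzyme basal signal; the screen sought inhibitors and activators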
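qHTS, 1536-well; enzyme 4 nM final; cpd up to 77 uM; substrate bovine liver glycogen 30 ug; 50 mM citrate/phosphate pH 5.0, 0.01% Tween-20; 37 C, 40 min; Amplex Red detection 45 min RT; Hill fit → AC50.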
GAA spleen mod = qHTS Assay for Inhibitors and Activators of Human alpha-Glucosidase From Spleen Homogenate; Lysosomal alpha-glucosidase (Homo sapiens), P10253; human spleen homogenate, 4-MU-alpha-glucoside fluorescence; Potency, µM (top dose mostly 79.9 µM), for inactives: top-dose activity change, negative = inhibition, hits mostly inhibitors; 0.006% of 240,000 active;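 further: potency means the concentration at half of the fitted maximal effect; 0% = enzyme with vehicle and -100% = no enzyme basal signal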
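Enzyme source: human spleen homogenate, 1 ug/well. Buffer 50 mM citric acid/K phosphate pH 5.0, 0.01% Tween-20. 4-MU-alpha-glucoside 1 mM; 37 C x 40 min; NaOH/glycine stop; fluorescence.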
aGal spleen mod = qHTS Assay for Inhibitors and Activators of Human alpha-Galactosidase From Spleen Homogenate; AID 2107, 2009; 0.008% of 240,000 active; human spleen homogenate, 4MU-alpha-Gal fluorescence, 40 min; Potency, µM (titrated, usually from 80 µM), without a hit: top-dose activity change, negative = inhibition, most hits filed as inhibitors;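 further: potency means the concentration at half of the fitted maximal effect; 0% = enzyme with vehicle and -100% = no enzyme basal signal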
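Spleen homogenate 1 ug + cpd (titration) + 4-MU-alpha-D-galactopyranoside 1 mM; 37C 40 min; 50 mM citrate/phosphate pH 5.0, 0.01% Tween-20; stop pH 10; fluorescence 365/440; AC50 via Hill.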
GLA inh pH 4.5 = qHTS Assay for Inhibitors of Human alpha-Galactosidase at pH 4.5 | Alpha-galactosidase A (Homo sapiens), P06280 | purified enzyme, 4-MU-alpha-Gal fluorescence, pH 4.5 | activity change, negative = inhibition, % at 105 µM | 230,000 tested, under 10 active | AID 1467, 2008;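 further: 0% = full activity with enzyme and -100% = basal without enzyme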
Target sequence (P06280 whole entry, looked up): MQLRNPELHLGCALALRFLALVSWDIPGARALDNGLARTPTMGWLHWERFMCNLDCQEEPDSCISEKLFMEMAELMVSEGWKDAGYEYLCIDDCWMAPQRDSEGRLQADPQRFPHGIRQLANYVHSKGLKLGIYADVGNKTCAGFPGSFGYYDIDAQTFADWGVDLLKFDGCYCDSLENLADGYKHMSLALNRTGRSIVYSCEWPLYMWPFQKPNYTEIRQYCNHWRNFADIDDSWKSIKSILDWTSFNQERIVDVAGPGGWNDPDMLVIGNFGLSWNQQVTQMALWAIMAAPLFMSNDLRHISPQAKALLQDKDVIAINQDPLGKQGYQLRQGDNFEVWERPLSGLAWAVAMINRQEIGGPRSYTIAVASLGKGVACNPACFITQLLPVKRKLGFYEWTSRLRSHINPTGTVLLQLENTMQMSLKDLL
GAA inh = qHTS Assay for Inhibitors of Human alpha-Glucosidase as a Potential Chaperone Treatment of Pompe Disease | Lysosomal alpha-glucosidase (Homo sapiens), P10253 | purified human GAA, 4-MU-alpha-glucoside fluorescence | Potency, µM (series often up to 76.9 µM), for inactives: at the top dose activity change, negative = inhibition, most hits filed as inhibitors | 0.005% of 200,000 active | AID 1466, 2008;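 further: potency means the concentration at half of the fitted maximal effect; plate controls were uninhibited enzyme wells for no effect and no-enzyme background for full effect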
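Human alpha-glucosidase, 4 nM, pre-mixed with test compounds before 400 uM 4-methylumbelliferyl substrate; 20 min room temperature at pH 5.0. Fluorescence read after pH 10 stop; AC50 values from Hill-equation fits.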
* marks the source's active call; other numbers are inactive results; ! = not confirmed by another sample; [ ] = dose if it differs, or a comment. Shown are actives, neighbours in structure and some others; about 0.41% of the full set was active somewhere. The call rests on the fitted dose curve; in most records, active means well fitted curve in the direction sought with a large enough effect; inconclusive means small, poorly fitted or top-dose-only effect, or another doubt; inactive means no such curve, though single readings can be large; an effect the other way counts as inactive or inconclusive.

C=CC[C@@H]1C=C[C@@H](O/N=C2/[C@H]3O[C@@H]3[C@@H](O)[C@H]3[C@H]2CCn2c(=O)n(-c4ccccc4)c(=O)n23)[C@@H](CO)O1 was read as N370S GC mod 7%[12.8 µM], GAA spleen mod -7%[17.4 µM] and aGal spleen mod 10%[17.5 µM].
Screening COc1ccc(-c2cc3ccccc3[nH]2)cc1 returned N370S GC mod -16%, GAA glycogen -5%, GAA spleen mod -1%, aGal spleen mod 1% and GLA inh pH 4.5 5.
Cc1cc(-c2ccccc2)nc2[nH]n(-c3ccccc3)c(=O)c12 was read as N370S GC mod -4%, GAA glycogen 35µM*, GAA spleen mod -2%, aGal spleen mod 0%, GLA inh pH 4.5 4 and GAA inh 0%.
`C=C(C)/C=N/NC(=S)Nc1ccc(S(=O)(=O)N2CCOCC2)cc1` gave N370S GC mod -7%, GAA glycogen 25µM*, GAA spleen mod 12%, aGal spleen mod 3% and GLA inh pH 4.5 -2.
Screening C/C=C/c1cc(CN2CCN(c3ccc(OC)cc3)CC2)c(O)c(OC)c1 returned N370S GC mod 15%, GAA glycogen 14µM*, GAA spleen mod -2%, aGal spleen mod -2%, GLA inh pH 4.5 -5 and GAA inh -3%.
`C(=Nc1cccc2c(N=Cc3ccco3)cccc12)c1ccco1` gave N370S GC mod -7%, GAA glycogen 14µM*, GAA spleen mod 7%, aGal spleen mod 7%, GLA inh pH 4.5 -15 and GAA inh 2%.
Screening COc1ccc(N(CC(=O)Nc2cc(C)ccc2C)S(=O)(=O)c2c(C)[nH]c(=O)[nH]c2=O)cc1 returned N370S GC mod inconclusive and GAA glycogen -14%[76.3 µM].
For COCCN=c1scc(-c2ccco2)n1/N=C/c1ccc(O)c(O)c1O the results were N370S GC mod -9%, GAA glycogen 2%, GAA spleen mod -3%, aGal spleen mod -8%, GLA inh pH 4.5 -11 and GAA inh -3%.
CCOC(=O)c1cc2oc(C(c3nnnn3C3CCCCC3)N3CCOCC3)cc2[nH]1 (configuration not stated) was read as N370S GC mod 13µM*, GAA glycogen -2%, GAA spleen mod -16%, aGal spleen mod -10%, GLA inh pH 4.5 -8 and GAA inh -4%.
For NC(=O)N/N=C/c1coc2ccc(O)cc2c1=O the results were N370S GC mod -4%, GAA glycogen 16µM*, GAA spleen mod 3%, aGal spleen mod -2%, GLA inh pH 4.5 -26 and GAA inh -26%.
Oc1ccc(/C=N/Nc2nc(-c3cccnc3)nc3ccccc23)c(O)c1 was read as N370S GC mod -28%, GAA glycogen inconclusive, GAA spleen mod -9%, aGal spleen mod -6% and GLA inh pH 4.5 -17.
For Cc1ccccc1NS(=O)(=O)c1ccc(C(=O)N2CCCC2)cc1 the results were N370S GC mod 2%.
`CSCC[C@H](NC(=O)CN)C(=O)N[C@@H](CC(=O)O)C(=O)N[C@@H](CO)C(=O)N[C@@H](CC(C)C)C(=O)N[C@@H](C)C(=O)N[C@@H](Cc1ccccc1)C(=O)N[C@@H](CO)C(=O)NCC(=O)NCC(=O)N[C@@H](CC(C)C)C(N)=O` gave N370S GC mod -2%, GAA spleen mod 6% and aGal spleen mod 9%.
For C/C(O)=C1\C(=O)[C@@H]2[C@H]3c4c[nH]c5cccc(c45)C[C@H]3C(C)(C)N2C1=O the results were N370S GC mod -6%, GAA spleen mod 0% and aGal spleen mod 12%.
`CN(C)c1ccc(N=Cc2ccco2)cc1` gave N370S GC mod 14%, GAA glycogen inconclusive, GAA spleen mod 9%, aGal spleen mod 8%, GLA inh pH 4.5 6 and GAA inh 3%.
For COc1cc(/C=N/N(C)C)cc(Br)c1O the results were N370S GC mod 0%, GAA glycogen 4.5µM*, GAA spleen mod -4%, aGal spleen mod 4% and GLA inh pH 4.5 -15.
For Cc1ccn2c(Nc3ccc4c(c3)OCO4)c(-c3ccc(Cl)cc3)nc2c1 the results were GAA glycogen -13%[76.3 µM].
O=C(Cc1ccccc1)NNc1ccc2ccccc2c1 was read as N370S GC mod 4%, GAA glycogen 25µM*, GAA spleen mod 0%, aGal spleen mod -1%, GLA inh pH 4.5 -4 and GAA inh -3%.
`NC(=Nc1ccccc1)NC(=O)c1nc(Cl)c(N)nc1N` gave N370S GC mod 2%, GAA spleen mod -2%, aGal spleen mod 0% and GLA inh pH 4.5 -2.
Screening Cc1cc(C(F)(F)F)nn1CC(=O)NNC(=S)Nc1ccc(F)cc1 returned GAA glycogen 40µM*, GAA spleen mod 0%, aGal spleen mod 4%, GLA inh pH 4.5 -1 and GAA inh 0%.
For Nc1sc(-c2ccccc2)cc1C(=O)O the results were N370S GC mod 4%, GAA glycogen 25µM*, GAA spleen mod -1%, aGal spleen mod -3%, GLA inh pH 4.5 5 and GAA inh 1%.
Screening O=C(CC(c1ccccc1)c1cc(Br)ccc1O)NCCCN1CCOCC1 (configuration not stated) returned N370S GC mod -2% and GAA glycogen -6%[76.3 µM].
For CCOC(=O)c1c(C)[nH]c(NC(=O)Nc2c(C)n(C)n(-c3ccccc3)c2=O)c1C the results were N370S GC mod 3%, GAA glycogen 32µM*, GAA spleen mod -20%, aGal spleen mod 1%, GLA inh pH 4.5 -3 and GAA inh -4%.
`CC(=O)c1ccc2c(c1)Nc1ccccc1S2` gave N370S GC mod 3%, GAA glycogen 31µM*, GAA spleen mod -5%, aGal spleen mod -10%, GLA inh pH 4.5 -3 and GAA inh -2%.
`Cc1cc(C)c2c(-n3cccc3)c(C(=O)NCC(C)c3ccccc3)sc2n1` (configuration not stated) gave GAA glycogen 2%[76.3 µM].
`N#C/C(=N/Nc1ccc(OC(F)(F)F)cc1)C(N)=S` gave N370S GC mod -11%, GAA glycogen inconclusive, GAA spleen mod -4%, aGal spleen mod 0%, GLA inh pH 4.5 -4 and GAA inh -18%.
`COCCCNC(=S)Nc1ccc(N2CCCCC2)cc1` gave N370S GC mod -2%, GAA glycogen 14µM*, GAA spleen mod 2%, aGal spleen mod -7%, GLA inh pH 4.5 6 and GAA inh 2%.
CCc1cc2c(Nc3ccc(O)cc3)nc(C)nc2s1 was read as N370S GC mod 20µM*.
